This note sets out measurements from the supplement of paper PMC13380429.

Values without a mark were called inactive.

For this experiment, the system named is Vero E6 infected with SARS-CoV-2. The experiment in a line: inhibition of SARS-CoV-2 cytopathic effect; higher = more antiviral protection, active = above 15. The conditions noted are these: 48 h.

Regarding `C#C[C@]1(OC(C)=O)CC[C@H]2[C@@H]3CCC4=C[C@@H](OC(C)=O)CC[C@@H]4[C@H]3CC[C@@]21C` [ethynodiol-diacetate], the “inhibition of SARS-CoV-2 cytopathic effect” value (shortened to “inhibition”) by setting is: (1 nM) 1.35%; (8.33 nM) 3.73%; (100 nM) 2.52%; (833.33 nM) -2.62%; (10000 nM) -1.63%.

Take `O=c1cccc2n1C[C@@H]1CNC[C@H]2C1` [cytisine]: the “inhibition” value was 1.86% (1 nM); 0.43% (8.33 nM); -2.65% (100 nM); -1.32% (833.33 nM); -2.16% (10000 nM).

Turning to `O=C(NCCN1CCC2(CC1)C(=O)NCN2c1cccc(F)c1)c1ccc(F)c(F)c1`, the “inhibition” value runs as follows: (1 nM) 3.32%; (8.33 nM) 2.54%; (100 nM) 0.98%; (833.33 nM) 1.22%; (10000 nM) 22% (active).

In the case of `N[C@H](C(=O)O)c1ccc(O)cc1` [oxfenicine], the “inhibition” value is, setting by setting: (1 nM) 2.15%; (8.33 nM) 3.82%; (100 nM) 2.38%; (833.33 nM) 0.58%; (10000 nM) 2.3%.

Take `CCc1cc2cc(OC)c(OC)cc2c(Cc2ccccc2)n1` [moxaverine]: the “inhibition” value by setting is: (1 nM) 3.28%; (8.33 nM) 0.47%; (100 nM) 0.44%; (833.33 nM) 0.83%; (10000 nM) 4.26%.

In the case of `CC1(C)CCC(C)(C)c2cc(C3(c4ccc5cc(C(=O)O)ccc5c4)SCCS3)ccc21`, the “inhibition” value was -0.61% (1 nM); 2.69% (8.33 nM); 1.81% (100 nM); 1.35% (833.33 nM); 2.66% (10000 nM).

`CC[C@H]1OC(=O)[C@H](C)[C@@H](O[C@H]2C[C@@](C)(OC)[C@@H](O)[C@H](C)O2)[C@H](C)[C@@H](O[C@@H]2O[C@H](C)C[C@H](N(C)C)[C@H]2O)[C@](C)(O)C[C@@H](C)CN(C)[C@H](C)[C@@H](O)[C@]1(C)O` [azithromycin]: the “inhibition” value is, setting by setting: (1 nM) 0.31%; (8.33 nM) 1.86%; (100 nM) 2%; (833.33 nM) 0.56%; (10000 nM) 0.92%.

Turning to `O=C(/C=C/c1cccnc1)NCCCCC1CCN(C(=O)c2ccccc2)CC1`, the “inhibition” value runs as follows: (1 nM) 3.22%; (8.33 nM) -5.64%; (100 nM) -20.3%; (833.33 nM) -24.1%; (10000 nM) -24.5%.

For `CCOc1ccccc1C(N)=O` [ethenzamide], the “inhibition” value runs as follows: (1 nM) 5.35%; (8.33 nM) 3.1%; (100 nM) 2.44%; (833.33 nM) 2.62%; (10000 nM) 4.34%.

Take `Clc1ccc(C(Cn2ccnc2)OCc2ccsc2Cl)c(Cl)c1` (stereo not given) [tioconazole]: the “inhibition” value runs as follows: (1 nM) 6.75%; (8.33 nM) -2.6%; (100 nM) 5.03%; (833.33 nM) -4.33%; (10000 nM) -5.16%.

For `CC(C)C[C@H](NC(=O)CNC(=O)[C@H](Cc1ccc(O)cc1)NC(=O)[C@H](CO)NC(=O)[C@H](Cc1c[nH]c2ccccc12)NC(=O)[C@H](Cc1cnc[nH]1)NC(=O)[C@@H]1CCC(=O)N1)C(=O)N[C@@H](CCCNC(=N)N)C(=O)N1CCC[C@H]1C(=O)NCC(N)=O` [gonadorelin], the “inhibition” value is -1.95% (1 nM); -2.66% (8.33 nM); 0.47% (100 nM); -1.19% (833.33 nM); 1.93% (10000 nM).
